The whole screen tested about 370,000 compounds, of which about 6,800 (1.8%) were called active. Shown is part of a subset that was picked to be rich in actives. Values without a mark were called inactive.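 Rule for the calls: active = activation above a cutoff set at the mean of all screened compounds plus 3 SD (cut at about 10% in these data); inactive = the rest.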

For the test, the system named is Nuclear hormone receptor DAF-12 (Heterodera glycines), GAL4 fusion. Put plainly: H. glycines DAF-12 receptor agonists, primary screen, cell-based, luminescence, HEK293, GAL4 fusion, UAS-luciferase (AID 687014).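 Note: 0% = DMSO wells and 100% = sodium butyrate wells.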 To be noted: HEK293 GAL4-hgDAF12 UAS-luciferase reporter, agonist luminescence; at 6.8 µM; hits give high values; normalized to butyrate control. For orientation: Reporter assays use an easily measured gene product as a stand-in for the process of interest.
With `O=S1(=O)c2c(cccc2N2CCSCC2)Oc2ccccc2CN1Cc1cn(Cc2ccc(F)cc2)nn1`, the activation was -4.41%.
On to `C=CCN1C(=O)[C@@H](CC(=O)NCCCCc2ccccc2)[C@]2(C(=O)OCC)CCCCC/C=C/12`, for which the activation was 2.01%.
Take `CN(C(N)=NC(=O)/C=C/c1ccccc1)C(C#Cc1ccccc1)Cc1ccccc1` (configuration not stated): the activation is 2.81%.
For the molecule `O=C(Nc1nnc(C2CC2)s1)c1ccccn1`, the activation is 12.5% (active).
Turning to `O=C(N/N=C/c1ccsc1)c1cc(O)cc(O)c1`, the activation is 2.1%.
Consider `C/C(=N\NC(=O)c1ccccc1F)c1ccccn1`, for which the activation was 10.8% (active).
Take `CCCCCCN1CCS(=O)(=O)N(Cc2ccc(C(F)(F)F)cc2)C(C(=O)OC)C1` (configuration not stated): the activation is 1.39%.
To `O=C(Nc1cccc(F)c1)NC1CCCCCCC1` belongs 10.7% (active); to `COC(=O)[C@]12C[C@H](CC(=O)NCC34CC5CC(CC(C5)C3)C4)C(=O)N(Cc3ccc(Cl)cc3Cl)C1=C[C@H](COCc1ccccc1)O[C@@H]2C`, 1.95%.
On to `COc1cccc(NC(=O)CN(C)C(=O)CSC(=S)N2CCCC2)c1`, for which the activation was 2.56%.
To `CCS(=O)(=O)n1nc(-c2ccccc2)nc1SCc1ccccc1` belongs 13.2% (active); to `O=C(OCCN1CCOCC1)C1(c2ccccc2)CCCCC1`, -2.44%; to `O=C(NS(=O)(=O)c1cccs1)[C@H]1O[C@@H](n2ccc(=O)[nH]c2=O)[C@H](O)[C@@H]1O`, 1.66%.
Turning to `O=C(Nc1ccccc1Cl)/C(Cl)=C(\Cl)S(=O)c1ccccc1` (configuration not stated), the activation is -20.1%.
Consider `CC(=O)c1ccc(Nc2nc(C(N)c3ccccc3)cs2)cc1` (configuration not stated), for which the activation is 2.66%.
In the case of `c1ccc(-c2csc(N3CCc4ccccc4C3)n2)cc1`, the activation was 4.55%.
Take `CSCCNC(=O)c1ccc2nc(Cc3ccccc3F)oc2c1`: the activation was 10.5% (active).
For the molecule `O=C(NC1CCCCN(Cc2cccc(C(F)(F)F)c2)C1=O)c1ccccc1I` (configuration not stated), the activation is -2.42%.
To `COc1cccc(-c2nnc(N(C)C(=O)c3ccno3)s2)c1` belongs 3.08%; to `Nc1nonc1-n1nnc(C(=O)N/N=C/c2ccc(Cl)cc2)c1-c1ccc2c(c1)OCO2`, -0.85%; to `CN(Cc1c(F)cccc1Cl)C(=O)CNC(=O)c1ccc2c(c1)OCO2`, 7.57%.
As for `Cc1ccc(-c2nc(C3CCCN(S(=O)(=O)c4ccc(Br)s4)C3)no2)cc1` (configuration not stated), the activation is 1.98%.
To `CCn1c(SCCC(C)C)nnc1-c1c[nH]c2ccccc12` belongs -2.13%.
As to `Cc1ccnc(N2C(=O)c3ccc([N+](=O)[O-])cc3C2=O)c1`, the activation was 0.65%.
Consider `CCSc1ccccc1C(=O)NCc1ccc(OC)cc1`, for which the activation is -1.12%.
Regarding `CCC1([N+](=O)[O-])COC(c2ccc(C(C)C)cc2)OC1` (configuration not stated), the activation is 12.9% (active).
As to `Cc1cc(=O)[nH]c(SCC(=O)Nc2ccc(F)cc2F)n1`, the activation was 2.35%.
The same measure for `Cc1nccn1CCC1CCCCN1C(=O)CCc1nnc(-c2ccsc2)o1` (configuration not stated): -0.93%.
With `CCN(CC)S(=O)(=O)c1ccc(NC(=O)CN(c2cccc(F)c2)S(C)(=O)=O)cc1`, the activation was -0.33%.
The same measure for `C=CCN1C(=O)[C@H](CC(=O)N2CCN(C(=O)OCC)CC2)[C@@]2(C(=O)OCC)CCCC=C12`: 0.53%; for `C=CCNc1nc(Nc2ccc(Cl)cc2)nc(OC)n1`: 2.81%; for `O=c1[nH]c(CCl)nc2cc(-c3ccc(Cl)cc3)sc12`: 12.9% (active).
As for `C#CCN([C@H](C(=O)OC)C(C)CC)S(=O)(=O)c1ccccc1Br` (some centres not stated), the activation was 0.28%.
Take `O=C(Nc1ccccc1C(=O)N1CCOCC1)c1ccc(Cl)cc1`: the activation is -2.57%.
To `COc1ccc(-c2csc(Nc3ccccn3)n2)cc1` belongs 16.9% (active).
For `COC(=O)N/N=C/c1cn(CCCOc2ccc(C)cc2)c2ccccc12`, the activation is 15% (active).
On to `CC(C)(C)C1CCC(=NNC(=O)c2ccc(Br)o2)CC1` (configuration not stated), for which the activation is 11.6% (active).
The same measure for `CCOC(=O)c1cc(S(=O)(=O)NCCc2ccc(OC)c(OC)c2)cn1C`: 0.63%; for `COc1cccc(Cn2cc(COC(=O)Nc3ccc(F)cc3)nn2)c1`: -2.67%; for `COC(=O)c1cccc(Cn2ccc3ccc(-c4ccc5ccn(C(=O)C6CCCCC6)c5c4)cc32)c1`: 3.04%.
As for `Cc1cc(C)nc(NC(=O)/C=C/c2ccc(Cl)cc2)n1`, the activation is -0.13%.
Take `COc1ccc(C(=O)C2CCCN(C(=O)c3cc(C)on3)C2)cc1F` (configuration not stated): the activation is -1.33%.
Turning to `COc1cc(/C=N/O)ccc1OCc1ccc([N+](=O)[O-])cc1`, the activation was 19.8% (active).
In the case of `O=C(NCCc1ccc(F)cc1)c1ccc2nccnc2c1`, the activation is 15.2% (active).
To `CC(C)(C)C(=O)Nc1ccc(-c2cn3cccnc3n2)cc1` belongs 8.9%.
For the molecule `O=C(CSc1cccc[n+]1[O-])c1ccc(-c2ccccc2)cc1`, the activation was 10.8% (active).
For the molecule `COc1ccc(C(=O)Nc2ccc(-n3nncc3C(C)(C)C)cc2)cc1`, the activation is -2.44%.
To `O=C(CSc1nnc(-c2cccc(Cl)c2)n1Cc1ccco1)Nc1ccc(OCc2ccccc2)cc1` belongs -1.62%; to `C[C@@H](NC(=O)c1ccccc1OCC(=O)Nc1ccc(I)cc1)C(=O)N(C)Cc1ccccc1`, -2.59%; to `Cc1noc(C)c1CCC(=O)N1CCCC(CO)(Cc2ccccc2)C1` (configuration not stated), 9.68%.
Regarding `N#Cc1c(NC(=O)C2CCCO2)sc2c1CCCCC2` (configuration not stated), the activation is 15.3% (active).
As for `O=C(CSc1nc2ccccc2s1)NN=Cc1ccc(O)cc1O`, the activation was -1.39%.
To `C[C@@H]1CN([C@H](C)CO)S(=O)(=O)c2ccc(C#C[C@@H](C)O)cc2O[C@@H]1CN(C)Cc1ccc(-c2ccccc2)cc1` belongs 2.28%; to `COc1ccc(N2CCN(CCNS(=O)(=O)c3ccc(Cl)s3)CC2)cc1`, 2.51%.
For the molecule `O=C(CSc1nnc(-c2ccccn2)n1-c1ccc(Cl)cc1)Nc1ccccc1-c1ccccc1`, the activation is -5.11%.
Regarding `COC(=O)c1c(NC(C)=O)sc(C(=O)Nc2ccccc2OC)c1C`, the activation is -3.24%.
With `COc1ccc(S(=O)(=O)N(C)C)cc1NC(=O)CSc1ncccn1`, the activation was 1.65%.
On to `O=S1(=O)c2ccc(Br)cc2OC[C@H](Cc2ccccc2)N1Cc1cn(Cc2ccccc2)nn1`, for which the activation is -1.13%.
As for `CC(=NNC(N)=O)c1ccc(Cl)c(-n2cccc2)c1`, the activation was 1.64%.
As for `COc1ccc(C2=CN(Cc3ccccc3)C(c3ccc(OC)cc3)CC2=O)cc1` (configuration not stated), the activation is 1.21%.
Take `Brc1ccc(/C=N/N2CCN(C3c4ccccc4-c4ccccc43)CC2)s1`: the activation is 0.61%.
Take `O=C(Nc1ccc2c(c1)OCO2)C1CC(c2c(F)cccc2Cl)=NO1` (configuration not stated): the activation was 7.76%.
`CN[C@H]1C[C@H]2c3[nH]c4c(-c5ccccc5)cccc4c3CCN2C(=O)[C@H]1[C@H](C)O`: the activation was -0.57%.
In the case of `O=C(O)c1n[nH]nc1-c1ccccc1`, the activation was -0.69%.
The same measure for `CC(C)(C)c1ccc(/C=C/C(=O)Nc2ncccn2)cc1`: 16.6% (active).
As for `Cc1nc2ccccc2n1C(=O)N1CCOCC1`, the activation was 1.42%.
In the case of `COc1ccc(SSc2ccc(OC)cc2C(=O)O)c(C(=O)O)c1`, the activation is -1.26%.
In the case of `Cc1ccc(-c2nc3ccc(Br)cn3c2Cc2ccccc2C(F)(F)F)cc1`, the activation was 12.4% (active).
Consider `O=C(CNC(=O)c1ccccc1)OC(C(=O)Nc1cc([N+](=O)[O-])ccc1F)c1ccccc1` (configuration not stated), for which the activation was 6.44%.
To `CCOC(=O)[C@]12CCCC3=C1N(CCC3)C(=O)[C@@H](CC(=O)N1CCSCC1)C2` belongs -0.16%.
The same measure for `COc1cccc(C(NC(C)=O)c2nc(-c3cnc4ccccc4c3)cs2)c1` (configuration not stated): -1%; for `CC(Sc1nnc(Cc2ccc([N+](=O)[O-])cc2)o1)C(N)=O` (configuration not stated): -0.65%; for `O=C(CSc1nc2ccccc2n1Cc1ccccc1)NNC(=S)Nc1ccccc1`: -0.74%.
Take `OC(CCl)CCl`: the activation is 2.07%.
In the case of `COc1ccccc1-c1ccc([C@@H]2C[C@H]3[C@H](CON3C)CN2S(=O)(=O)c2cc(Cl)cc(Cl)c2)cc1`, the activation was 4.17%.
Regarding `CCOC(=O)c1c(NC(C)=O)sc2c(O)c(Br)ccc12`, the activation is 1.29%.
To `COc1ccc(-c2c(NC(=O)c3ccco3)oc3ccc(Cl)cc3c2=O)cc1` belongs 0.05%; to `COc1ccc(S(=O)(=O)N2CCCC2CNC(=O)C(=O)NC2CC2)cc1` (configuration not stated), 0.71%.
For `Cc1c(Cl)c([N+](=O)[O-])nn1Cc1ccc(C(=O)N/N=C\c2cc(Cl)ccc2O)o1`, the activation was 0.23%.
The same measure for `Cc1cc(C)nc(Nc2n[nH]c(-c3ccccc3N)n2)n1`: 12.2% (active); for `Cc1cc(C(=O)CSc2nc(N)cc(=O)[nH]2)c(C)n1-c1cccc(F)c1`: -3.64%.
Take `Cc1cccc(NC(=O)c2ccc3ccccc3n2)n1`: the activation was 14.8% (active).
Regarding `CC(CCN1CCC(C(O)(c2ccccc2)c2ccccc2)CC1)Oc1ccc(C(F)(F)F)cc1` (configuration not stated), the activation was 0.45%.
The same measure for `CCCCCn1nnnc1-c1nc2cc3ccccc3cc2[nH]c1=O`: 0.65%.
`O=C(CSc1nc2ccccc2c(=O)n1Cc1ccc(F)cc1)NCC1CCCO1` (configuration not stated): the activation was 0.43%.
For `Cc1c(Cl)cccc1NC(=S)NCC(O)c1ccccc1` (configuration not stated), the activation was 0.77%.
As to `O=C(Nc1ccc(Br)cc1)OCCN1C(=O)CCC12CCC(c1ccccc1)CC2` (configuration not stated), the activation was -0.22%.

Source of the values: PubChem BioAssay AID687014 (The Scripps Research Institute Molecular Screening Center, 2013).
